Experimental data from PubChem BioAssay (NCATS).
Records with an inconclusive call do not appear. The source made the active and inactive calls. The call rests on the fitted dose curve; in most records, active means well fitted cell-killing curve with a large enough effect; inconclusive means small, poorly fitted or top-dose-only effect, or effect the other way; inactive means flat fitted curve, though single readings scatter.

Assay: Cell Viability - LYMP2-003 (AID 965);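 further: cells exposed to compounds for 24 h before reading; nearly all actives have a fitted effect of over 50% in size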;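 on activity change, negative = cytotoxicity: 0% = DMSO only and full effect = 92 µM tetraoctylammonium bromide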
Details: LYMP2-003 lymphoblastoid cell viability; series mostly up to 92.2 µM; activity change, negative = cytotoxicity: at the top concentration
Excerpt: NIH Chemical Genomics Center [NCGC]
NIH Molecular Libraries Screening Centers Network [MLSCN]
National Institutes of Environmental Health Sciences [NIEHS]
National Toxicology Program [NTP]
We have developed a 1536-well cell-based assay for quantitative high throughput screening (qHTS) against a number of cell lines to determine in vitro cytotoxicity of small molecules. This particular assay uses a human lymphoblastoid cell line (LYMP2-003) purchased from Coriell Institute for Medical Research.
NCGC Assay Protocol Summary:
The CellTiter-Glo luminescent cell viability assay (Promega) is a homogeneous method to measure the number of viable cells in culture. The end point readout of this assay is based on quantitation of intracellular ATP, an indicator of metabolic activity, using the luciferase reaction. Luciferase catalyzes the oxidation of beetle Luciferin to oxyluciferin and light in the presence of ATP. The luminescent signal is proportional to amount of ATP present.
Using the CellTiter-Glo luminescent cell viability assay, the amount of cellular ATP was measured in the lymphoblastoid cell line with complete culture medium following compound treatment for 24 hours. The assay was performed in opaque white Kalypsys 1536-well plates. In the screen, tetraoctylammonium bromide was used as positive control. Library compounds were measured for their ability to cause acute toxicity in the cell line, as reflected by a decrease in intracellular ATP levels, in a concentration-dependent manner. […] AC50 values were determined from concentration-response data modeled with the standard Hill equation.
qHTS protocol for CellTiter Glo lymphoblastoid cellular assay
[Step] [Parameter] [Value] [Description]
1. Reagent; 5 uL; 2500 lymphoblastoid cells/well
2. Time; 5 hr; 37 C incubation
4. Controls; 23 nL; Tetraoctylammonium bromide 6.4pM to 92 uM
5. Time; 24 hr; 37 C incubation
6. Reagent; 5 uL; CellTiter Glo reagent
7. Time; 30 min; Room Temperature
8. Detection; Luminescence; Viewlux plate reader
Keywords: cell viability, cytotoxicity, lymphoblastoid cell line, luminescence, NTPHTS, NTPHTS_NCGC, NIEHS, DSSTox, MLSMR, MLSCN, NIH Roadmap, qHTS, NCGC
Potency means the concentration at half of the fitted maximal effect.

SMILES | activity change, negative = cytotoxicity | Potency
C=CCc1ccc(O)c(OC)c1 | 20.2% (inactive) | –
CCCCCCc1ccc(O)cc1O | 7.34% (inactive) | –
C[C@]12CC[C@@H]3c4ccc(O)cc4CC[C@H]3[C@@H]1CC[C@@H]2O | -5.04% (inactive) | –
CN(C)/N=N/c1nc[nH]c1C(N)=O | 11.8% (inactive) | –
CC(O)C(=O)O (configuration not stated) | 29.7% (inactive) | –
CC(C)(C)CC(C)(C)c1ccc(OCCOCC[N+](C)(C)Cc2ccccc2)cc1 | – | 39.8 µM (active)
O=C1OC(c2ccc(O)cc2)(c2ccc(O)cc2)c2ccccc21 | 21.6% (inactive) | –
COc1cccc2c1C(=O)c1c(O)c3c(c(O)c1C2=O)C[C@@](O)(C(=O)CO)C[C@@H]3O[C@H]1C[C@H](N)[C@H](O)[C@H](C)O1 | – | 0.501 µM (active)
COC1=CC(=O)C[C@@H](C)[C@]12Oc1c(Cl)c(OC)cc(OC)c1C2=O | -1.83% (inactive) | –
O=c1ccc2ccccc2o1 | 13.8% (inactive) | –
Oc1ccc(O)cc1 | – | 39.8 µM (active)
CC(=O)Oc1ccc(C(c2ccc(OC(C)=O)cc2)c2ccccn2)cc1 | 0.868% (inactive) | –
C=C(CC)C(=O)c1ccc(OCC(=O)O)c(Cl)c1Cl | – | 50.1 µM (active)
O=C(O)CCCCC(=O)O | 8.76% (inactive) | –
Nc1ccc(C(=O)O)cc1 | 3.87% (inactive) | –
COc1cccc2c1C(=O)c1c(O)c3c(c(O)c1C2=O)C[C@@](O)(C(C)=O)C[C@@H]3O[C@H]1C[C@H](N)[C@H](O)[C@H](C)O1 | – | 0.316 µM (active)
CC/C(=C(/CC)c1ccc(O)cc1)c1ccc(O)cc1 | 5.12% (inactive) | –
